Measurements taken from PubChem BioAssay.
Calls of active or inactive are those of the source.

test: E. coli acrAB mutant growth effects, primary screen, E. coli filamentation inducers, strain DRC39, OD650, 24 h (AID 1178); details: higher = more signal, called active from +8 up or from −8 down;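 also: growth measured as culture turbidity by optical density at 650 nm; test concentration not given here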

z-score, inactive:
CCCC[C@@H]1C[C@H]1[C@@H](NC(=O)c1ccco1)c1ccc(-c2ccccc2)cc1 -1.05, O=C1O[C@@H](c2ccccc2)[C@@H](c2ccccc2)N2[C@@H](c3ccccc3OCCO)[C@]3(C(=O)Nc4ccc(C#CC5=CCCCC5)cc43)[C@@H](C(=O)N3CCCCCCC3)[C@H]12 -0.994, O=C1NC(=O)C2C1C=CC(C(O)c1cccs1)N2Nc1ccc(Cl)cc1Cl (stereo not given) 0.0751, COC(=O)[C@]1(CCC(=O)OC(C)(C)C)N=C(c2ccc(OCCCO)cc2)O[C@@H]1c1ccccc1CN=[N+]=[N-] 0.637, COc1ccc(C(=O)Nc2ccc(CN3C(=O)[C@]4(O[C@H](CCO)[C@@H]([Si](C)(C)c5ccc(OC)cc5)[C@@H]4C)c4ccccc43)cc2)cc1 0.65, CC1(C)C2C=C(C(O)C3C=CC4C(=O)NC(=O)C4N3Nc3ccc(Cl)cc3Cl)C[C@@H]1C2 (stereo not given in full) -0.274, C=C(COC)C(=O)CC[C@@H](OC(C)=O)c1ccc(CO)o1 -0.216, COC(=O)c1c(CC[C@@H](CO)NC(=O)NCCn2cc(C3(O)CCCC3)nn2)oc(C(C)=O)c1C(=O)OC -0.426, C=C(C(=O)CC[C@@H](OC(=O)c1cccnc1)c1ccccc1OCCO)C(C)C 0.335, CCOC(=O)C[C@H]1[C@H](OC(=O)c2ccc(C(=O)c3ccccc3)cc2)[C@@H](NC(=O)c2ccccc2)c2cc(OCCCO)ccc2N1C(=O)c1ccc2ccccc2n1 -0.674, COc1cc(NN2C(C(O)c3ccco3)C=CC3C(=O)N(c4ccccc4)C(=O)C32)cc(OC)c1OC (stereo not given) -0.225, COCCCNC(=O)[C@@]1(C)c2ccccc2C(=O)N(C(C)C)[C@H]1c1ccc(CO)cc1 0.32, COc1cc2c(cc1OC)CN(C(=O)[C@@H]1[C@H]3C(=O)O[C@H](c4ccccc4)[C@H](c4ccccc4)N3[C@H](c3ccc(O)cc3)[C@@]13C(=O)Nc1ccccc13)CC2 1.07, O=C(NC1CC1)[C@@H]1c2ccccc2C(=O)N(Cc2ccccc2Cl)[C@H]1c1ccc(CO)cc1 1.28, O=C1c2ccccc2[C@](Cc2ccccc2I)(C(=O)NCC(F)(F)F)[C@H](c2ccc(CO)cc2)N1Cc1ccccc1Cl 0.489, Cc1ccc(S[C@]2(C(=O)O)CC(=O)N(C(C)C)[C@@H]2c2ccc(CO)cc2I)cc1 0.818, COc1ccc(C#Cc2ccc3c(c2)[C@]2(C(=O)N3)[C@H](C(=O)NC[C@H](O)c3ccccc3)[C@H]3C(=O)O[C@H](c4ccccc4)[C@H](c4ccccc4)N3[C@@H]2c2ccc(O)cc2)cc1 0.0945, COC(=O)[C@@]1(Cc2ccc(F)cc2)[C@H]2c3cc(C(=O)N4CCCC4)n(Cc4ccc(S(C)(=O)=O)cc4)c3C[C@H]2CN1C(=O)c1ccccc1 -1.12, O=C1C2C=CC(C(O)c3cccc4ccccc34)N(Nc3ccccc3F)C2C(=O)N1c1ccccc1 (stereo not given) -0.844, CCCC[C@@H]1C[C@H]1[C@@H](NC(=O)c1ccco1)c1ccccc1C(F)(F)F -0.714, CC(C)NC(=O)[C@@]1(c2ccc([N+](=O)[O-])cc2)CC(=O)N(C2CCCCC2)[C@@H]1c1ccc(CO)cc1I 0.543, C=CCOC(=O)[C@H]1[C@@H]2C(=O)O[C@@H](c3ccccc3)[C@@H](c3ccccc3)N2[C@@H](c2ccc(OCCOC(=O)[C@H]3C[C@H]4C(=O)N[C@@H](CCCCNC(C)=O)C(=O)N4[C@H]3c3ccc(O)cc3)cc2)[C@]12C(=O)Nc1ccc(I)cc12 -1.83, Cc1ccc(S[C@]2(C(=O)NC3CC3)CC(=O)N(Cc3ccccc3)[C@@H]2c2ccc(CO)cc2I)cc1 0.714, CC1CC/C=C\[C@H]2OC34C=CCN(C(C)(C)C)C(=O)[C@H]3N(CCO)C(=O)[C@@H]4C2C(=O)O1 (stereo not given in full) -0.344, C=CCC(OC(C)=O)[C@@H]1[C@@H](N(Cc2ccc(-c3ccccc3)cc2)C(=O)Cc2ccc(OC)cc2)c2cc(OCCCO)ccc2N1C(=O)Cc1ccc2ccccc2c1 (stereo not given in full) -0.39, COC(=O)C(CC#Cc1ccc2c(c1)[C@]1(C(=O)N2)[C@H](C(=O)Nc2nc3ccccc3s2)[C@H]2C(=O)O[C@H](c3ccccc3)[C@H](c3ccccc3)N2[C@@H]1c1ccc(O)cc1)C(=O)OC -0.0857, O=C1C[C@@](C(=O)NCCN2CCOCC2)(c2ccc([N+](=O)[O-])cc2)[C@@H](c2ccc(CO)cc2I)N1CC12CC3CC(CC(C3)C1)C2 -0.272, CCCCCN1CC=CC23O[C@@H]4C=CCCOC(=O)C4[C@H]2C(=O)N(CCCCCO)[C@@H]3C1=O (stereo not given in full) 0.685, COCCCNC(=O)[C@@H]1c2ccccc2C(=O)N(Cc2ccccc2Cl)[C@H]1c1ccc(CO)cc1 0.987, C=C(CCCC)/C(=C/C[C@@H](OC(C)=O)c1ccc(OCCO)cc1)c1cnc2ccccc2c1 1.85, COc1ccc(CCNC(=O)[C@@]2(Sc3ccc(C)cc3)CC(=O)N(C(C)C)[C@@H]2c2ccc(CO)cc2I)cc1 -0.246, CCCC[C@@H]1C[C@H]1[C@@H](NC(=O)c1cccs1)c1ccc(-c2ccccc2)cc1 -0.409, CN(C)CCCCCCNC(=O)[C@H]1C[C@H]2C(=O)N[C@@H](CCCCN)C(=O)N2[C@H]1c1cccc(OCCO)c1 0.422, C=C(C)[C@@H]1CC=C(C(O)C2C=CC3C(=O)N(c4ccccc4)C(=O)C3N2Nc2ccccc2)CC1 (stereo not given in full) 0.195, COCCOC(=O)N1C(=O)[C@@]2(c3cc(C#CCC(C(=O)OC)C(=O)OC)ccc31)[C@H](c1ccccc1OCCO)N1[C@H](c3ccccc3)[C@H](c3ccccc3)OC(=O)[C@H]1[C@@H]2C(=O)NC[C@H](O)c1ccccc1 0.675
